From PubChem BioAssay (NCI)
Compounds without any hit were thinned out: in the full panel of roughly 83,000, 20% have a hit.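 Cells were grown in 96-well plates and exposed to the test compound at a single concentration for 48 hours; results are reported as percent growth, with values below 10 considered active.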 A number with no mark means an inactive call. Active and inactive are the calls of the source.

Tested on: MDA-MB-468 breast
Assay: NCI-60 one-dose screen, 48 h (100 = growth as untreated, 0 = no growth, -100 = all killed)
Conditions: 10 µM unless noted

| Structure (SMILES) | growth |
| --- | --- |
| CC(=O)OCCC/C(=C/c1cc2ccccc2c2ccccc12)[N+](=O)[O-] | -69% (active) |
| COc1cc(/C=C2\CCC/C(=C\c3ccc(OCC4CO4)c(OC)c3)C2=O)ccc1OCC1CO1 (stereo not given) | 20.1% |
| C[n+]1cccc(CC(=O)NO)c1 | 88.3% |
| COc1cc(F)c(-c2nc3c(C)cccc3n2Cc2c(F)cccc2F)c(F)c1 | 65.5% |
| O=C(CSc1nc2ccc([N+](=O)[O-])cc2[nH]1)Nc1cccc(C(F)(F)F)c1 | -8.14% (active) |
| NN1C(=O)CSC1=S | 119% |
| COc1cc2cc(Oc3ccc(NC(=O)Nc4cccc(C(F)(F)F)c4)cc3)c(C)nc2cc1OCCN1CCOCC1 | -3.82% (active) |
| Clc1ccc2c(c1)C(c1c[nH]c3ccccc13)(c1c[nH]c3ccccc13)CCO2 | 86.5% |
| CN(C)c1ccc(N=Nc2ccccn2)c(O)c1 | 3.89% (active) |
| CCCn1cnc2c(c1=N)C(c1ccc(OC)cc1)c1sc3c(C)cccc3c1O2 (stereo not given) | 50% |
| O=C(/C=C\c1cccc([N+](=O)[O-])c1)/C=C/c1cccc([N+](=O)[O-])c1 | 91.4% |
| COc1cc(NCCCCN=C(N)NC(N)=NC(C)C)c2ncccc2c1 | -61.8% (active) |
| C=Cc1cnc(Nc2ccc(OC)cc2)nc1NCCCNC(=O)C1CCC1 | 46.4% |
| O=C(O)CC1CCCCC1c1ccccc1 (stereo not given) | 105% |
| COc1ccc(N2C(=O)c3cc(OC)c(OC)cc3NC2SCc2ccccc2)cc1 (stereo not given) | 108% |
| O=C(N/N=C/[C@H](O)[C@@H](O)[C@@H](O)[C@H](O)CO)c1ccc(NC(=O)c2cccnc2)cc1 | 105% |
| Clc1ccc(C2CC(c3cccc(Nc4ccncc4)c3)=NN2c2cc(Cl)cc(Cl)c2)cc1 (stereo not given) | 84.9% |
| O=C1c2ccccc2C(=O)N1c1ccccc1 | 108% |
| COc1cc(CSc2nc3ccc(C)cc3c(=O)n2Cc2ccccc2)cc(OC)c1OC | -25.1% (active) |
| CCOC(=O)c1c(C)nc2c(c1N)CC(=O)N2Cc1ccc(F)cc1 | 91% |

| Structure (SMILES) | growth |
| --- | --- |
| Fc1[nH]nc2ccc([C@@H]3Nc4ccc5[nH]ncc5c4[C@H]4C5CCC(C5)[C@@H]34)cc12 (stereo not given in full) | 16% |
| NC(N)=N/N=C/c1ccccc1 | 94.2% |
| Cc1ccc(NC(=O)CSc2nc3ccccc3c(=O)n2CCc2ccccc2)c(C(=O)O)c1 | 110% |
| c1ccc2c(c1)oc1cc3sccc3nc12 | 102% |
| CSc1nc(C)c(C(=O)CCN2CCN(c3ccccn3)CC2)s1 | 87.1% |
| CCCCC1CCc2cccc3c(SCC(=O)N(C)c4ccc(Cl)cc4)cc[n+]1c23 (stereo not given) | 106% |
| Cc1[nH]c(C(=O)Nc2nc3ccc(NC(=O)CCN)cc3s2)c(Cl)c1Cl | 69.4% |
| Cc1ccc[n+](CCC(N)=O)c1 | 108% |
| N/C(=N\C(N)=N\c1nc2ccccc2s1)c1cnccn1 | -24.8% (active) |
| CNC(=O)c1cccnc1 | 106% |
| Cc1ccc(C(=O)C2C(=O)C3CCC2C3)cc1 (stereo not given) | 100% |
| O=C(Nc1ccc2c(c1)C(=O)c1ccccc1-2)c1ccccc1 | 85.6% |
| COc1ccc(C2CC(=O)Oc3c(OC)c4c(c(OC)c32)OCO4)cc1 (stereo not given) | 96.9% |
| C=CCn1c(SCC(=O)Nc2ccc(/C(C)=N\O)cc2)nnc1-c1cc(-c2ccccc2)nc2ccccc12 | 73% |
| c1ccc2cc(C[n+]3ccn(CCCCCCCCCCn4cc[n+](Cc5ccc6ccccc6c5)c4)c3)ccc2c1 | -28.3% (active) |
| COc1ccccc1/C=C1\Oc2cc(OCCN3CCCC3)ccc2C1=O | 56.3% |
| COc1ccc(CCNC(=S)NN)cc1OC | 128% |
| COc1ccc(/C=C(/C(=O)N2CCN(Cc3ccccc3)CC2)c2cc(OC)c(OC)c(OC)c2)cc1O | 20.4% |
| CCCCCCCC/C=C\CCCCCCCCOc1ccccc1CC(=O)NCC[N+]1(C)CCCC1 | 40.3% |
| O=C(O)c1ccc(-n2cc(/C=N/Nc3ccc(Cl)cc3)c(-c3ccc(F)c(F)c3)n2)cc1 | 83.2% |
